Screening data deposited in PubChem by The Scripps Research Institute Molecular Screening Center.
MITF inh = inhibitors of human MITF. O75030. AlphaScreen MITF homodimerization, bead proximity signal. inhibition, % at 2.6 µM. 650,000 tested, 0.91% active; in the data active = inhibition above about 50%
GPR151 activ = activators of human GPR151. activation, % at 11.2 µM. AID 1508602. 650,000 tested, 1% active. PathHunter beta-arrestin GPR151 cells, luminescence; in the data active = activation above about 4.9%
Target sequence (Q8TDV0 whole entry, looked up): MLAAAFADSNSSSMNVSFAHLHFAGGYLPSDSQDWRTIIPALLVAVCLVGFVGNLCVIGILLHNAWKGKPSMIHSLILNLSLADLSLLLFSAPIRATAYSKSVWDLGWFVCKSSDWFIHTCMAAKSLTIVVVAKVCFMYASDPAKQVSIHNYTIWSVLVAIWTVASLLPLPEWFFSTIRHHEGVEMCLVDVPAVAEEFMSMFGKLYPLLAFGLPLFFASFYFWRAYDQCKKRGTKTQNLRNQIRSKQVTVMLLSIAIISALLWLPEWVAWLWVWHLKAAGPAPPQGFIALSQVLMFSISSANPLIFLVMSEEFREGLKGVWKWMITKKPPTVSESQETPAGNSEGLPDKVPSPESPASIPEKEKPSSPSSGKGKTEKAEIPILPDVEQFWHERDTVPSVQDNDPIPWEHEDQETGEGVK
FBW7 activator = activators of human E3 ligase FBW7 | Q969H0 | AlphaScreen FBW7–phospho-cyclin E peptide binding, activator screen | normalized activity (activation), % at 26.1 µM | 650,000 tested, 0.13% active; in the data active = normalized activity above about 1.9%;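 note: purified mutant Fbw7 with reduced substrate affinity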
TEAD-YAP block = TEAD-YAP interaction inhibition. 640,000 tested, 1.4% active. HEK-TIYL cells, TEAD-Gal4/YAP UAS-luciferase luminescence. inhibition, % at 9.12 µM; in the data active = inhibition above about 32%
A number is an active result. The list is not random: actives were taken first. Their share in the collection is about 3.5%.

How did Nc1nc2ncc(CNc3ccc(C(=O)NC(CCC(=O)O)C(=O)O)cc3)nc2c(=O)[nH]1 (stereo unspecified) do in these assays?
MITF inh: inactive; GPR151 activ: inactive; FBW7 activator: inactive; TEAD-YAP block: inactive

How did O=C1C(=O)N(CCCn2ccnc2)C(c2ccc(F)cc2)/C1=C(/O)c1ccc(Br)cc1 (stereo unspecified) do in these assays?
MITF inh: inactive; GPR151 activ: inactive; FBW7 activator: inactive; TEAD-YAP block: inactive

How did COc1ccc(CNc2cc(C)nc(Nc3ccc(N4CCOCC4)cc3)n2)cc1 do in these assays?
MITF inh: inactive; GPR151 activ: inactive; FBW7 activator: inactive; TEAD-YAP block: 37.2

Results for CCCCN(C)c1nnc(NC(=O)Nc2ccc(CC(=O)OCC)cc2)s1 ?
MITF inh: inactive; GPR151 activ: inactive; FBW7 activator: inactive; TEAD-YAP block: inactive

How did Cc1cc(C)c(O)c(N=Cc2cc3c(cc2[N+](=O)[O-])OCO3)c1 do in these assays?
MITF inh: inactive; GPR151 activ: inactive; FBW7 activator: inactive; TEAD-YAP block: inactive

How did COc1cccc(C2=NN3C(C2)c2cccc(OC)c2OC3c2cc(OC)c(OC)c(OC)c2)c1 (stereo unspecified) do in these assays?
MITF inh: inactive; GPR151 activ: inactive; FBW7 activator: inactive; TEAD-YAP block: 32

Results for Cc1ccc2c(c1)N(C(=O)N1CCCC(C(=O)NCc3ccccc3)C1)CC(C)O2 (stereo unspecified) ?
MITF inh: inactive; GPR151 activ: inactive; FBW7 activator: inactive; TEAD-YAP block: inactive

What do the screens show for `COc1ccc(/C=N/NC(=O)C(=O)Nc2ccc(C)cc2)cc1`?
MITF inh: inactive; GPR151 activ: inactive; FBW7 activator: inactive; TEAD-YAP block: inactive

How did COc1cc(NC(=O)c2cc([N+](=O)[O-])ccc2N2CCN(C)CC2)c2ncccc2c1 do in these assays?
MITF inh: inactive; GPR151 activ: inactive; FBW7 activator: inactive; TEAD-YAP block: inactive

What do the screens show for `CC(NC(=O)c1cccc2ccccc12)c1ccc2c(c1)OCCO2` (stereo unspecified)?
MITF inh: inactive; GPR151 activ: inactive; FBW7 activator: inactive; TEAD-YAP block: inactive

Results for COc1ccc(C2(O)CN(c3cc(OC)ccc3OC)C3=[N+]2CCCCC3)cc1 (stereo unspecified) ?
MITF inh: inactive; GPR151 activ: inactive; FBW7 activator: inactive; TEAD-YAP block: inactive

How did CC1=C(C(=O)OCc2ccc3c(c2)OCO3)C(c2ccc(F)cc2)NC(=O)N1 (stereo unspecified) do in these assays?
MITF inh: inactive; GPR151 activ: inactive; FBW7 activator: inactive; TEAD-YAP block: 60.8

Results for CC1=C(C(=O)Nc2cccc(F)c2)C(c2cccs2)C2=C(CC(C)(C)CC2=O)N1 (stereo unspecified) ?
MITF inh: inactive; GPR151 activ: inactive; FBW7 activator: inactive; TEAD-YAP block: 58

What do the screens show for `O=C(NCCc1ccccn1)/C(=C/c1cccnc1)NC(=O)c1ccccc1`?
MITF inh: inactive; GPR151 activ: inactive; FBW7 activator: inactive; TEAD-YAP block: inactive

What do the screens show for `COc1cc(Nc2nccn3c(-c4cccc(N)c4)cnc23)cc(OC)c1OC`?
MITF inh: inactive; GPR151 activ: inactive; FBW7 activator: inactive; TEAD-YAP block: 43

Results for Cc1cc(NCCO)nc(Nc2ccc(-n3ccnc3)cc2)n1 ?
MITF inh: inactive; GPR151 activ: inactive; FBW7 activator: inactive; TEAD-YAP block: inactive

How did Cc1nc(/C=C/c2ccc(Cl)cc2)sc1C(=O)O do in these assays?
MITF inh: inactive; GPR151 activ: inactive; FBW7 activator: inactive; TEAD-YAP block: 60

Results for C=CCNC(=O)CN1CCC(O)(c2ccccc2)CC1 ?
MITF inh: inactive; GPR151 activ: inactive; FBW7 activator: inactive; TEAD-YAP block: inactive

Results for CCOCCOC(=O)c1[nH]c2c(c1C)C(=O)CC(c1cc(OC)ccc1OC)C2 (stereo unspecified) ?
MITF inh: inactive; GPR151 activ: inactive; FBW7 activator: inactive; TEAD-YAP block: 45

How did O=C(NCc1ccccc1)C(c1ccccc1)N(Cc1cccnc1)C(=O)c1csnn1 (stereo unspecified) do in these assays?
MITF inh: inactive; GPR151 activ: inactive; FBW7 activator: 6.9; TEAD-YAP block: inactive

Results for CCOC(=O)N1CCN(c2c(NCCCN(CC)c3cccc(C)c3)c(=O)c2=O)CC1 ?
MITF inh: 68.4; GPR151 activ: inactive; FBW7 activator: inactive; TEAD-YAP block: inactive

How did CC(=O)N(Cc1ccc(F)cc1)C1=C(NCCc2ccccc2)C(=O)c2ccccc2C1=O do in these assays?
MITF inh: inactive; GPR151 activ: inactive; FBW7 activator: inactive; TEAD-YAP block: 59.8

Results for Cc1cccc(C)c1NC(=O)c1cc2c(=O)n3ccccc3nc2n1C ?
MITF inh: inactive; GPR151 activ: inactive; FBW7 activator: inactive; TEAD-YAP block: 37

How did O=C1CCN(Cc2cccnc2)CCN1Cc1ccc(F)cc1Cl do in these assays?
MITF inh: inactive; GPR151 activ: inactive; FBW7 activator: inactive; TEAD-YAP block: inactive

What do the screens show for `CCCOCCOC(=O)c1[nH]c2c(c1C)C(=O)CC(c1ccc(OC)c(OC)c1)C2` (stereo unspecified)?
MITF inh: inactive; GPR151 activ: inactive; FBW7 activator: inactive; TEAD-YAP block: inactive

What do the screens show for `Cc1cc(Nc2ccccc2)nc(Nc2ccc(N3CCOCC3)cc2)n1`?
MITF inh: inactive; GPR151 activ: inactive; FBW7 activator: inactive; TEAD-YAP block: 35.1

What do the screens show for `COCCn1c(=O)n(CC(=O)N2CCC(C(N)=O)CC2)c2cccnc21`?
MITF inh: inactive; GPR151 activ: inactive; FBW7 activator: 5.7; TEAD-YAP block: inactive

Results for COc1ccc2c(c1)CCc1c(C(=O)Nc3cccc(O)c3)noc1-2 ?
MITF inh: inactive; GPR151 activ: inactive; FBW7 activator: inactive; TEAD-YAP block: 95

Results for O=C(Nc1cccc2ccc(-n3ccnc3)nc12)c1ccccc1Cl ?
MITF inh: inactive; GPR151 activ: inactive; FBW7 activator: 2.3; TEAD-YAP block: inactive

How did O=C1CCCN1CCCNc1nc(-c2ccc(N3CCOCC3)nc2)nc2c1ncn2-c1ccccc1 do in these assays?
MITF inh: inactive; GPR151 activ: inactive; FBW7 activator: inactive; TEAD-YAP block: 47.9

Results for Cc1cc2nc(-c3ccc(C)c(N)c3)oc2cc1C ?
MITF inh: inactive; GPR151 activ: inactive; FBW7 activator: inactive; TEAD-YAP block: 36

Results for COc1ccc2cc3c(N)nn(C(=O)c4cncc(Br)c4)c3nc2c1 ?
MITF inh: inactive; GPR151 activ: inactive; FBW7 activator: inactive; TEAD-YAP block: inactive

What do the screens show for `Cc1ccc(-c2nc(CS(=O)CC(=O)NCC3CCCO3)c(C)o2)cc1` (stereo unspecified)?
MITF inh: inactive; GPR151 activ: inactive; FBW7 activator: 1.9; TEAD-YAP block: inactive

What do the screens show for `COc1ccc(NC2=CC(=O)CC(c3ccccc3)C2)c(OC)c1` (stereo unspecified)?
MITF inh: inactive; GPR151 activ: inactive; FBW7 activator: inactive; TEAD-YAP block: 48

How did NC(=O)c1ccccc1NC(=O)[C@@H]1CCCC[C@@H]1C(=O)O do in these assays?
MITF inh: inactive; GPR151 activ: inactive; FBW7 activator: inactive; TEAD-YAP block: inactive
